Compound activity from PubChem.
An excerpt weighted towards active compounds, which were near 2.6% of everything screened.
mut p53 react: mutant p53 pathway reactivation. AID 624151. activation, % at 9.98 µM. SW480 PUMA-promoter luciferase. 1.5% of 28,000 active; in the data active means activation above about 52%
c-Myc SMM: c-Myc (human) binding | AID 624141 | P01106 | 1.5% of 17,000 active | small molecule microarray, His-c-Myc binding, anti-His fluorescence | calls only;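 active means spot fluorescence over background with P-value below 7% in all four replicate spots, showing protein binding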;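 further: score is binary with 100 for all four spots passing and 0 otherwise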
Target sequence (P01106 whole entry, looked up): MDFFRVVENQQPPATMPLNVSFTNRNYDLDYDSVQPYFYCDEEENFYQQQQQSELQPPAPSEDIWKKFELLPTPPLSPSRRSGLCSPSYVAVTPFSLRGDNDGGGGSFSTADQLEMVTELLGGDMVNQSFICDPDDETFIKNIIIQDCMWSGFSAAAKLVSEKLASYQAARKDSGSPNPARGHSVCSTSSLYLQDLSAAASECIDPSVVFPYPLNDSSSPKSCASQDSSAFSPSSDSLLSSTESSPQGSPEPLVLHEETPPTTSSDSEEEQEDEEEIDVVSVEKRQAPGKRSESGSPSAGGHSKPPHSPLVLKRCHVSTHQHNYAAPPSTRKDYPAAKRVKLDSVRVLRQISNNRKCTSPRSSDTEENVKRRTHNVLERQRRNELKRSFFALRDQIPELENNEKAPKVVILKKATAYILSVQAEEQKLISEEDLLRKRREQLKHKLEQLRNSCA
STAT3 SMM: STAT3 (human) binding; P40763; Small molecule microarray, His-STAT3 binding, anti-His fluorescence; calls only; 0.2% of 17,000 active; AID 624138;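 active means compounds whose four printed spots each show fluorescence over background unusually high for their array block, chance value under 7%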
p53 mut binder: mutant p53 (human) binding; 0.4% of 17,000 active; small molecule microarray binding, anti-GST fluorescence; AID 624136; calls only;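 active means compounds whose four printed spots each glow above background more than chance allows, each with a p-value under 7%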
NFkB SMM: binds human NF-kappa-B p105 on microarray; P19838; Small molecule microarray, anti-His fluorescence binding; calls only; 1.3% of 17,000 active;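 active means spot fluorescence over background significantly raised, with a chance value under 7% in all four replicate spots of the compound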;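 further: probe protein is his-tagged human p50 processed subunit at 1 µg/ml; raw spot fluorescence signals with no normalization applied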
* marks the source's active call; other numbers are inactive results.

`C[C@@H]1CCCCO[C@@H](CN(C)S(=O)(=O)c2ccc(F)cc2)[C@H](C)CN([C@@H](C)CO)C(=O)c2cc(NC(=O)CCCN(C)C)ccc2O1` gave c-Myc SMM inactive, STAT3 SMM inactive, p53 mut binder inactive and NFkB SMM inactive.
Screening C[C@@H]1CN([C@@H](C)CO)C(=O)c2cc(NC(=O)c3ccncc3)ccc2O[C@@H](C)CCCCO[C@@H]1CN(C)C(=O)Nc1cccc2ccccc12 returned mut p53 react -19.3, c-Myc SMM inactive, STAT3 SMM active, p53 mut binder active and NFkB SMM inactive.
For Cc1noc(C)c1S(=O)(=O)N(C)C[C@@H]1Oc2ccc(NC(=O)NC3CCCCC3)cc2CC(=O)N([C@@H](C)CO)C[C@H]1C the results were mut p53 react 0.1.
Cc1ccc(F)cc1S(=O)(=O)N[C@@H]1CCN(C(=O)c2ccc(OC(C)C)cc2)C1 was read as c-Myc SMM inactive, STAT3 SMM inactive, p53 mut binder inactive and NFkB SMM inactive.
For C=CC[C@]1(C(=O)NCCCOC)COC(c2ccc(OCCCO)cc2)=N1 the results were c-Myc SMM active, STAT3 SMM inactive, p53 mut binder inactive and NFkB SMM active.
For CCOc1ccc2nc(NS(=O)(=O)c3ccc(C)c([N+](=O)[O-])c3)sc2c1 the results were mut p53 react 0.8, c-Myc SMM inactive, STAT3 SMM inactive, p53 mut binder inactive and NFkB SMM inactive.
`O=C(CSc1ncnc2scc(-c3ccc(Cl)cc3)c12)NCC1CCCO1` (stereo not drawn) gave mut p53 react 11.8, c-Myc SMM inactive, STAT3 SMM inactive, p53 mut binder inactive and NFkB SMM inactive.
`O=[N+]([O-])c1ccc2nc(CSc3nc4ccccc4[nH]3)[nH]c2c1` gave mut p53 react -2.2, c-Myc SMM inactive, STAT3 SMM inactive, p53 mut binder inactive and NFkB SMM inactive.
CC1(C)CC(=O)c2c(O)cc(OCC(=O)c3cccc([N+](=O)[O-])c3)cc2O1 was read as mut p53 react 74.8*.
For C[C@@H]1O[C@@H](O[C@H]2[C@H](O[C@H]3CC[C@@]4(C)C(CC[C@]5(C)C4C=C[C@]46OC[C@@]7(CCC(C)(C)C[C@H]74)[C@@H](O)C[C@]65C)[C@]3(C)CO)O[C@H](CO)[C@@H](O)[C@@H]2O[C@@H]2O[C@H](CO)[C@@H](O[C@@H]3O[C@@H](C)[C@H](O)[C@@H](O)[C@H]3O)[C@H](O)[C@H]2O)[C@H](O)[C@H](O)[C@H]1O (stereo partly drawn) the results were mut p53 react -87.0, c-Myc SMM active, STAT3 SMM inactive, p53 mut binder inactive and NFkB SMM active.
Screening CC(C)(OC(=O)c1ccccc1)[C@@H]1Cc2cc3ccc(=O)oc3cc2O1 returned mut p53 react 13.0, c-Myc SMM inactive, STAT3 SMM inactive, p53 mut binder inactive and NFkB SMM inactive.
Screening CC1(C)CC(=O)c2c(O)cc(OCC(=O)c3ccc(Cl)c(Cl)c3)cc2O1 returned mut p53 react 39.5.
For CCOc1ccccc1CNCCN1CCOCC1 the results were mut p53 react 4.8, c-Myc SMM active, STAT3 SMM inactive, p53 mut binder inactive and NFkB SMM inactive.
Screening Cc1nc([N+](=O)[O-])c(Sc2nc3ccccc3[nH]2)n1Cc1ccccc1 returned mut p53 react 65.6*, c-Myc SMM inactive, STAT3 SMM inactive, p53 mut binder inactive and NFkB SMM inactive.
For C=CCOC(=O)[C@H]1[C@@H]2C(=O)O[C@@H](c3ccccc3)[C@@H](c3ccccc3)N2[C@@H](c2ccc(OCCOC(=O)[C@@H]3C[C@@H]4C(=O)N[C@@H](Cc5ccccc5)C(=O)N4[C@@H]3c3cccc(OCCO)c3)cc2)[C@]12C(=O)Nc1ccc(I)cc12 the results were c-Myc SMM inactive, STAT3 SMM inactive, p53 mut binder inactive and NFkB SMM active.
For O=C(NCc1nc(-c2ccccc2)no1)c1ccc2ccccc2c1 the results were mut p53 react -10.6.
CC(C)NC(=O)Nc1ccc2c(c1)C(=O)N([C@H](C)CO)C[C@@H](C)[C@H](CN(C)CC1CCCCC1)O2 was read as mut p53 react 1.2.
Screening CC(=O)c1ccc(NC(=O)CSc2nccn2C)cc1 returned mut p53 react 92.6*.
O=C(c1cccs1)n1nc(-c2ccccc2)nc1NCc1ccco1 was read as mut p53 react 85.5*.
O=C(NCCc1c[nH]c2ccccc12)Nc1cccc2ccccc12 was read as mut p53 react 12.6.
Screening COc1ccc(C(=O)NCC(=O)Nc2cc(OC)ccc2OC)cc1 returned mut p53 react 1.5, c-Myc SMM inactive, STAT3 SMM inactive, p53 mut binder inactive and NFkB SMM inactive.
`Cc1ccc(S(=O)(=O)NCC(=O)Nc2ccc(C(N)=O)cc2)cc1` gave mut p53 react 0.7.
For C=CCOC(=O)[C@@H]1[C@H]2C(=O)O[C@H](c3ccccc3)[C@H](c3ccccc3)N2[C@H](c2ccc(OCCOC(=O)[C@@H]3C[C@@H]4C(=O)N5CCC[C@H]5C(=O)N4[C@@H]3c3ccc(O)cc3)cc2)[C@@]12C(=O)Nc1ccc(I)cc12 the results were c-Myc SMM inactive, STAT3 SMM inactive, p53 mut binder inactive and NFkB SMM inactive.
Screening C[C@@H]1CN([C@@H](C)CO)C(=O)c2cc(NC(=O)c3ccncc3)ccc2O[C@@H](C)CCCCO[C@H]1CN(C)C(=O)Nc1cccc2ccccc12 returned mut p53 react -78.6, c-Myc SMM active, STAT3 SMM inactive, p53 mut binder inactive and NFkB SMM active.
CCCC(NS(=O)(=O)c1ccc(C)cc1)C(=O)O (stereo not drawn) was read as mut p53 react 1.8, c-Myc SMM active, STAT3 SMM inactive, p53 mut binder inactive and NFkB SMM inactive.
For COc1cc2c(cc1NC(=O)Cc1ccccc1[N+](=O)[O-])oc1ccccc12 the results were mut p53 react 86.6*.
Screening CCOc1ccc(NC(=O)C(C)Sc2ncnc3sc(-c4ccccc4)cc23)cc1 (stereo not drawn) returned mut p53 react 7.1, c-Myc SMM active, STAT3 SMM inactive, p53 mut binder inactive and NFkB SMM inactive.
CCc1c(C)sc(NC(=S)Nc2cc(OC)c(Cl)cc2OC)c1C(=O)OC was read as mut p53 react 7.4.
